# This is a sample that favours compounds with a hit; in the whole collection about 9.9% have one here.
# Tau fluor counter: Counterscreen qHTS for Inhibitors of Tau Fibril Formation, Fluorescence Polarization; tau K18 P301L Alexa594 fluorescence, heparin fibrillization; Potency, µM (titrated, usually from 57.7 µM); 0.93% of 280,000 active; AID 1463, 2008; active = well fitted curve in the direction sought with a large enough effect; inconclusive = small, poorly fitted or top-dose-only effect, or another doubt; inactive = no such curve, though single readings can be large; an effect the other way counts as inactive or inconclusive; also: nearly all actives have a fitted effect of over 55% in size
#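 Human K18 P301L tau (15 uM unlabeled plus 0.24 uM Alexa 594-labeled, final) in 100 mM sodium acetate pH 7 was mixed with compound and 20 uM heparin and incubated 6 hr at 37 C.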
# HPGD inh: qHTS Assay for Inhibitors of HPGD (15-Hydroxyprostaglandin Dehydrogenase). purified HPGD, NADH fluorescence kinetic, PGE2 substrate. Potency, µM, hits mostly inhibitors. 4.3% of 150,000 active
# Target sequence (P15428 whole entry, looked up): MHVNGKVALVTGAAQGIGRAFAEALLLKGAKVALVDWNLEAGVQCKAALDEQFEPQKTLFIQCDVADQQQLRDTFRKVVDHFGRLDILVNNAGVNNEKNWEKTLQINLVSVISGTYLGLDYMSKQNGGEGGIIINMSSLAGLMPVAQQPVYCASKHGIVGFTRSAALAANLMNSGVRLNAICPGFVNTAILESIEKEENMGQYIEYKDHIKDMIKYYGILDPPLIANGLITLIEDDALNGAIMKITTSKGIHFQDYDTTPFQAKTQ
#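 NADH formation kinetics: reaction with 30 uM PGE2 and 1 mM NAD+ (final), 20 nM enzyme, Tris-HCl pH 8 with Tween 20, after 15 min compound preincubation at room temperature. Fluorescence change, last versus first of five reads.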
# Tau ThT inhib: qHTS for Inhibitors of Tau Fibril Formation, Thioflavin T Binding; Microtubule-associated protein tau (Homo sapiens), P10636; recombinant tau K18 P301L (four-repeat tau fragment), heparin-induced fibrillization, ThT fluorescence; Potency, µM (top dose mostly 57.4 µM), hits mostly inhibitors; 2.1% of 270,000 active; AID 1460, 2008; active = well fitted curve in the direction sought with a large enough effect; inconclusive = small, poorly fitted or top-dose-only effect, or another doubt; inactive = no such curve, though single readings can be large; an effect the other way counts as inactive or inconclusive; also: nearly all actives have a fitted effect of over 55% in size
# Target sequence (P10636 561-689 P618L limits assumed): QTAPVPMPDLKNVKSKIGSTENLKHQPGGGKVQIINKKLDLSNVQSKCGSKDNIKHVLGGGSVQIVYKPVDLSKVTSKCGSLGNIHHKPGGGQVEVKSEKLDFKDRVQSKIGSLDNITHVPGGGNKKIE
#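 In this qHTS, human K18 P301L tau is incubated with compound and heparin for 6 hr at 37 C, and Thioflavin T fluorescence then reports fibril load.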
# ALDH1A1 block: qHTS Assay for Inhibitors of Aldehyde Dehydrogenase 1 (ALDH1A1); Aldehyde dehydrogenase 1A1 (Homo sapiens), P00352; Potency, µM (series often up to 75.3 µM), most hits filed as inhibitors; 7.3% of 220,000 active; Purified ALDH1A1, NADH fluorescence, propionaldehyde substrate
# KDM4E inh: qHTS Assay for Inhibitors of Human Jumonji Domain Containing 2E (JMJD2E) | Lysine-specific demethylase 4E (Homo sapiens), B2RXH2 | JMJD2E catalytic domain, FDH-coupled NADH fluorescence (FDH is formaldehyde dehydrogenase) | Potency, µM (highest dose often 57.1 µM), usual class: inhibitors | 1.6% of 230,000 active | AID 2147, 2009; also: nearly all actives have a fitted effect of over 50% in size
# Tau fibril FP: qHTS for Inhibitors of Tau Fibril Formation, Fluorescence Polarization. Microtubule-associated protein tau (Homo sapiens), P10636. K18 P301L tau heparin fibrillization, Alexa594 FP, 6 h. Potency, µM (series often up to 57.7 µM), actives largely listed as inhibitors. 0.39% of 280,000 active. AID 1468, 2008; active = well fitted curve in the direction sought with a large enough effect; inconclusive = small, poorly fitted or top-dose-only effect, or another doubt; inactive = no such curve, though single readings can be large; an effect the other way counts as inactive or inconclusive; also: nearly all actives have a fitted effect of over 55% in size
#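 Quantitative HTS format: compounds meet 15 uM recombinant K18 P301L tau and Alexa 594-tau tracer in 100 mM sodium acetate pH 7; 20 uM heparin triggers fibrillization at 37 C over 6 hr; FP gives the signal.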
# A number is an active result; . = inactive; ? = inconclusive; / = not tested or not shown; [ ] = dose if it differs, or a comment. Unless noted, calls follow the shape of the dose curve; as a rule, active = well fitted inhibition curve with a large enough effect (not every such curve was filed as active); inconclusive = small, poorly fitted or top-dose-only effect, or another doubt; inactive = no such curve, though single readings can be large or run the other way.
SMILES,Tau fluor counter,HPGD inh,Tau ThT inhib,ALDH1A1 block,KDM4E inh,Tau fibril FP
O=C(COc1ccccc1Cl)NC(=S)N1CCc2ccccc21,.,20µM,?,.,.,.
CCOc1ccc(C(=O)CN2CCN(S(=O)(=O)c3ccc(Br)cc3)CC2)cc1,.,.,?,22µM,.,.
Cc1nnc(N/N=C\c2ccc(-c3cccc(C(=O)O)c3)o2)n1N,.,/,?,?,?,?
CN1Cc2cc(C(=O)c3ccccc3O)cnc2NC1=O,.,25.1µM,.,.,.,.
CC(C)C[C@@H]1NC(=O)[C@H](C(C)C)NC(=O)c2cc([N+](=O)[O-])cc(I)c2NCC[C@@H](C(N)=O)NC1=O,.,.,?,28µM,.,.
O=C(/C=C/c1ccco1)N1CCC(Cc2ccccc2)CC1,.,/,?,20µM,.,.
N#Cc1cccc(-c2cncnc2-n2ccnc2)c1,.,.,.,.,.,.
Cc1cccc(NC(=O)N2CC=C(c3c[nH]c4ccccc34)CC2)c1C,25µM[quencher],/,?,/,/,.
O=C(Cc1ccc([N+](=O)[O-])cc1)N/N=C/c1ccc([N+](=O)[O-])o1,.,/,?,?,?,.
C[C@H]1C[C@]2(O[C@@H]2C)C(=O)O[C@@H]2CCN(C)C/C=C(/COC(=O)[C@]1(C)O)C2=O,.,.,.,.,.,.
COc1cc(C(C(=O)NC2CCCCC2)N(Cc2ccco2)C(=O)c2cnccn2)cc(OC)c1OC (centres undefined),.[2.34 µM],/,.,.,.,.[2.34 µM]
O=C(c1ccc(C(F)(F)F)cc1)N1CCC(c2noc(-c3ccc(S(=O)(=O)N4CCCC4)cc3)n2)CC1,.,/,.,/,/,.
Cc1[nH]c2ccccc2c1C(=O)CSC(=S)N1CCCCC1,22µM[quencher],25µM,?,?,.,40µM
O=c1c2sc3ccccc3c2n(Cc2ccccc2)c(=O)n1CCc1ccccc1,.,/,.,/,/,.
Fc1ccc(N=c2ssnc2Cl)c(F)c1,.,/,14µM,2.5µM,?,?
O=C(Cn1c(=O)c2ccccc2n(CC(=O)Nc2ccc(F)cc2)c1=O)NCCc1ccccc1,.,/,.,/,/,?
CC(C)(C)N=C1SCC(C)(/C=N/O)S1 (centres undefined),.,.,25µM,?,.,?
CCOc1ccccc1CNC(=O)CN1C(=O)c2cccnc2Oc2ccc(C)cc21,.,/,.,/,/,.
Cc1ccc(O)c(N=Nc2ccc(S(=O)(=O)N3CCCC3)cc2)c1,?,/,/,/,.,.
COc1ccc(NC(=O)c2sc3nc4c(cc3c2N)CN(C(C)C)CC4)c(OC)c1,14µM[quencher],/,13µM,/,/,?
Cc1ccc(Cl)cc1N1CCN(C(=O)Cn2ccc3ccccc3c2=O)CC1,.,/,.,20µM,.,.
C=CCCC(=O)Nc1nc(C)c(-c2csc(Nc3cc(OC)ccc3OC)n2)s1,14µM[quencher],.,14µM,.,?,.
Cc1noc(C)c1CSc1nc2ccccc2c(=O)n1-c1ccccc1,.,.,.,4.47µM,.,.
CCCCOc1cccc(C(=O)N2CCN(CCc3ccncc3)CC2)c1,.,/,.,/,/,.
Cn1c(=O)c(C#N)c(-c2ccc(F)cc2)c2cc(C(=O)c3cc(Cl)cc(Cl)c3O)cnc21,.,/,14µM,/,.,.
CSCSC1=C(C#N)C(c2ccc(Cl)cc2)C(C(C)=O)=C(C)N1 (centres undefined),.,32µM,.,8.9µM,?,.
Cc1c(CCNC(=O)C(C)(C)C)sc2nc(-c3ccc(F)cc3)nn12,.,/,.,/,/,.
COc1ccc(C(=O)NNC(=O)c2ccccc2[N+](=O)[O-])cc1[N+](=O)[O-],.,/,.,13µM,.,.
Cc1[nH]n(-c2ccccc2)c(=O)c1/C=N/N1C(=O)c2cccc3cccc(c23)C1=O,?,/,22µM,?,?,.

# Screening data: PubChem, National Center for Advancing Translational Sciences (NCATS)
